Measurements taken from ChEMBL document CHEMBL4513216, “Probing the Open Global Health Chemical Diversity Library for Multistage-Active Starting Points for Next-Generation Antimalarials” (ACS Infect Dis, 2020).
Screen size: about 68,000 compounds; about 2,700 (4%) showed an effect of 50% or more. For the sample, strong results were picked, then their nearest neighbours and some compounds at random.

The compounds below were run on Plasmodium berghei (assay: Screen against P. berghei liver stage (PbLuc), transformed with Luciferase, at 2uM). Conditions: tested at 2 uM.
Type: functional, HepG2
In the case of `Cc1ccc(C)n1-c1ccsc1C(=O)NCC(=O)N1CCCC1`, the INHIBITION is reported as 36.34%. `CCc1cn[nH]c1C1CCCN(C(=O)c2ncoc2C(C)C)C1` (stereo not drawn) was tested, and the INHIBITION was 27.85%. Compound `COc1c(CNCc2ccc(C(=O)N(C)C)cc2)c(C)nn1C` has an INHIBITION of -11.71%. Compound `OC(c1ccccn1)C1CCN(Cc2cc3n(n2)CCCNC3)CC1` (stereo not drawn) has an INHIBITION of -29.69%. In the case of `CC(C)(C)OC(=O)NCC1CCCCN1Cc1ccccn1` (stereo not drawn), the INHIBITION is reported as -43.28%. `Cc1ccc(C(=O)N2CCOCC3(CCN(C4CCOCC4)C3)C2)o1` (stereo not drawn) showed an INHIBITION of 14.89%. `Cn1ccc(C(=O)NCCOc2ccc3c(c2)OCO3)cc1=O` showed an INHIBITION of 25.78%. With `Cn1nc2c(cc1=O)CN(Cc1nc(-c3ccco3)no1)CC2` the INHIBITION was -0.05%. `O=C(C1CCCc2[nH]ncc21)N1CCCC1` (stereo not drawn) was tested, and the INHIBITION was -10.01%. `Fc1cccc(C(NCc2ncc[nH]2)c2ccccc2)c1` (stereo not drawn) gave an INHIBITION of 14.52%. With `O=C(CCc1nccs1)N1CCCC(N2CCNC2=O)C1` (stereo not drawn) the INHIBITION was 7.74%. For `CCN1N=C(C(=O)N2CCCC(c3noc(C)n3)C2)CCC1=O` (stereo not drawn), the INHIBITION was 10.23%. In the case of `CC1(C)CC(N(Cc2cccnc2)Cc2cccc(F)c2)CC(C)(C)N1`, the INHIBITION is reported as -4.26%. With `CCCN1CCN(Cc2cccc(OC(C)C)c2)[C@H]2CS(=O)(=O)C[C@H]21` the INHIBITION was 5.86%. Work on `O=C1CCN(C(=O)C2(c3ccc(F)cc3)CCCCC2)CCN1` yielded an INHIBITION of -41.64%. `COc1ccc(CN2CCC3(CC2)CCN(c2cnn(C)c2)C3=O)cc1` was tested, and the INHIBITION was 65.32%. `CCN1CCCC(O)(CNCc2ccccn2)C1` (stereo not drawn) showed an INHIBITION of -36.39%. `Cc1[nH]c2c(C)ccc(C)c2c1CC(=O)NCCCNc1cccnc1` gave an INHIBITION of -10.38%. `Cc1nc2ccccc2nc1CN1CCCC1Cn1cncn1` (stereo not drawn) was tested, and the INHIBITION was 53.72%. In the case of `Cc1ccc2[nH]c([C@H]3CCN(CC4CCCCC4)C3)nc2c1`, the INHIBITION is reported as 63.89%. With `Cc1nnc(SC2CCN(c3sccc3C#N)C2=O)[nH]1` (stereo not drawn) the INHIBITION was 6%. In the case of `Cn1cc(C(=O)CC2CCCN2C(=O)c2ccc(Cl)cn2)cn1` (stereo not drawn), the INHIBITION is reported as 24.55%. With `O=C1C(NS(=O)(=O)c2cc(F)cc(F)c2)CCN1Cc1ccccc1` (stereo not drawn) the INHIBITION was 23.92%. Compound `c1cncc(OCc2n[nH]c3c2CN(Cc2cccs2)C3)c1` has an INHIBITION of 14.94%. Work on `O=C(c1cnc(O)cc1O)N1CCCC(CCc2ccccc2F)C1` (stereo not drawn) yielded an INHIBITION of 29.41%. Work on `CN(CCC#N)C(=O)CN(C1CC1)C1CCc2ccccc21` (stereo not drawn) yielded an INHIBITION of 63.73%. Work on `Cc1ccc2c(c1)c(CNC(=O)C1CCCN(CC(N)=O)C1)nn2C` (stereo not drawn) yielded an INHIBITION of -1.87%. `Cc1ccc(Cn2nc(C)c3c(C(=O)O)c(Cl)c(C4CC4)nc32)cc1` showed an INHIBITION of 26.11%. With `CC(=O)N[C@H]1C[C@@H](c2nc(-c3ccc4c(c3)OCO4)no2)N(C)C1` the INHIBITION was 57.31%. `CC(CNC(=O)Nc1ccc(F)cc1Br)N1CCOCC1` (stereo not drawn) showed an INHIBITION of 74.22%. In the case of `CCOCCC(=O)N1CCCCC1CCn1cccn1` (stereo not drawn), the INHIBITION is reported as 30.25%. With `Cn1ccnc1CN1CCN(CC(O)c2cccc(F)c2)CC1` (stereo not drawn) the INHIBITION was -0.3%. Work on `Cc1ccc(-c2noc(CN3CCc4cncnc4C3)n2)cc1` yielded an INHIBITION of -49.27%. `CC(C)OC(=O)CC(NC(=O)CCn1cccn1)c1ccccc1` (stereo not drawn) showed an INHIBITION of 67.28%. Work on `c1ccc(-c2nnn3c2COC(CNCC2CCOCC2)C3)cc1` (stereo not drawn) yielded an INHIBITION of 12.36%. For `COc1ccccc1C(=O)Nc1ccc(OC2CCN(C)CC2)cc1`, the INHIBITION was 56.93%. In the case of `O=C(NCc1nnc2n1CCC2)N1CCC2(CCCCC2)CC1`, the INHIBITION is reported as 26.74%. `COc1ccc(CCNC(=O)N2CCN(C)[C@@H]3CS(=O)(=O)C[C@@H]32)cc1` was tested, and the INHIBITION was 43.44%. Work on `Cn1ccnc1SCCNC1CCN(c2ncccn2)CC1` yielded an INHIBITION of 50.98%. With `Cc1ncc(C(=O)NCCNc2ccncc2)s1` the INHIBITION was -60.22%. For `CNc1cc(C2CN(Cc3coc(C)n3)CCO2)nc(C)n1` (stereo not drawn), the INHIBITION was -13.51%. Compound `O=c1cc(-c2cccnc2)nc(-c2ccc(CN3CC[C@H](O)C3)cc2)[nH]1` has an INHIBITION of 39.51%. `Cc1cccc(COC[C@@]23CCC[C@@H]2CN(S(=O)(=O)N(C)C)C3)n1` gave an INHIBITION of 31.96%. With `CC(C)(C)c1cnc(CN2CCCCC2Cn2cccn2)o1` (stereo not drawn) the INHIBITION was -23.94%. With `CS(=O)(=O)NCCC(=O)N1Cc2cnc(-c3ccccc3)nc2C1` the INHIBITION was -49.29%. `CCCN1CCN(C(=O)Cc2cccnc2)[C@H]2CS(=O)(=O)C[C@H]21` was tested, and the INHIBITION was 23.19%. `Cc1ccc2[nH]c(=O)c(CNCCCN3CCOCC3)cc2c1` showed an INHIBITION of 22.39%. `O=C1NCCN(CC2CCCCC2)C1CC(=O)N1CCc2n[nH]cc2C1` (stereo not drawn) showed an INHIBITION of 5.17%. `c1cn(Cc2nnc(C3CCN(C4CCOCC4)CC3)n2C2CC2)cn1` showed an INHIBITION of 24.88%. `c1ccc2c(c1)nc1n2[C@@H](CNCc2nccs2)COC1` gave an INHIBITION of 24.64%. With `CC(NC(=O)Nc1cccnc1N1CCOCC1)c1ccncc1` (stereo not drawn) the INHIBITION was 0.45%. `N#Cc1cccc(N2CCC3(CCC(=O)N(CC4CCCO4)C3)CC2)n1` (stereo not drawn) gave an INHIBITION of -41.11%. `COc1ccnc(N2CCN(C(=O)c3csnn3)CC2)n1` was tested, and the INHIBITION was 36.66%. For `CCN1CCN(C2CCN(Cc3noc(C4CC4)n3)CC2)C1=O`, the INHIBITION was 24.65%. For `O=C(N[C@@H]1CNCCC[C@H]1O)c1ccc(OCCN2CCOCC2)cc1`, the INHIBITION was 36.99%. For `c1csc(-c2noc(C3CNC3)n2)c1`, the INHIBITION was 5.98%. `CCC(C)N1CCC2(CC1)CN(c1cncnc1)C(=O)CO2` (stereo not drawn) gave an INHIBITION of 51.55%. In the case of `Cc1nc(CN2CCCN(C(=O)c3c(C)oc(C)c3C)CC2)cs1`, the INHIBITION is reported as 59.54%. `CNc1nc(CNC(=O)Nc2cccc(F)c2)cs1` was tested, and the INHIBITION was -88.54%. With `CCOC(=O)COC1CCN(C(C)=O)CC(=O)N(C)c2ccccc21` (stereo not drawn) the INHIBITION was 19.99%. With `Cc1cc(C(=O)N2C[C@@H]3COC[C@]3(CN(C)C)C2)c(C)o1` the INHIBITION was 39.57%. Compound `Cc1ccc(O)c(CNCC(C)c2nc3ccccc3o2)n1` (stereo not drawn) has an INHIBITION of 35.36%. `Cc1nc(C)n(CC2CN(CCOc3cccc(C#N)c3)CCO2)n1` (stereo not drawn) gave an INHIBITION of -5.15%. `O=C(C1=CCCC1)N1C[C@@H]2COC[C@]2(COCC2CC2)C1` was tested, and the INHIBITION was 24.23%. In the case of `Cn1cc(CN2CCn3cc(CNC(=O)c4cccn4C)nc3C2)cn1`, the INHIBITION is reported as 16.22%. Work on `Cc1ccc(N2CCCC(NCC(=O)Nc3cc(C)no3)C2)nn1` (stereo not drawn) yielded an INHIBITION of 6.3%. For `CCc1noc(C(C)N2CCN(c3ncnc4sccc34)CC2)n1` (stereo not drawn), the INHIBITION was 52.89%. With `O=C(c1ccco1)N1CC2(CCNCC2)c2cc(Cl)ccc21` the INHIBITION was 34.18%.
